Measurements: PubChem BioAssay (NCI)
This is part of a sample that, as a whole, favours compounds with a hit. Of some 83,000 tested, about 20% had one in any assay.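 Cell lines were cultured in 96-well plates, exposed to a single compound concentration, and assessed for percent growth 48 hours later.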 Unmarked numbers belong to inactive results. Active and inactive are the calls of the source. The calls were made as follows: active = growth percent below 10; inactive = the rest.

Columns and labels:
Assay in all cases: NCI-60 one-dose screen, 48 h (100 = growth as untreated, 0 = no growth, -100 = all killed)
Conditions in all cases: 10 µM unless noted
SK-MEL-2 melanoma = tested on: SK-MEL-2 melanoma
SN12C renal = tested on: SN12C renal
UO-31 renal = tested on: UO-31 renal
TK-10 renal = tested on: TK-10 renal
ACHN renal = tested on: ACHN renal
CAKI-1 renal = tested on: CAKI-1 renal
A498 renal = tested on: A498 renal
CCRF-CEM leukemia = tested on: CCRF-CEM leukemia
MOLT-4 leukemia = tested on: MOLT-4 leukemia
SR leukemia = tested on: SR leukemia
RPMI-8226 leukemia = tested on: RPMI-8226 leukemia
OVCAR-8 ovarian = tested on: OVCAR-8 ovarian
OVCAR-5 ovarian = tested on: OVCAR-5 ovarian
OVCAR-4 ovarian = tested on: OVCAR-4 ovarian
IGROV1 ovarian = tested on: IGROV1 ovarian
OVCAR-3 ovarian = tested on: OVCAR-3 ovarian
HS 578T breast = tested on: HS 578T breast
NCI/ADR-RES ovarian = tested on: NCI/ADR-RES ovarian
SK-OV-3 ovarian = tested on: SK-OV-3 ovarian
EKVX NSCLC = tested on: EKVX NSCLC

Row | SMILES | growth (SK-MEL-2 melanoma) | growth (SN12C renal) | growth (UO-31 renal) | growth (TK-10 renal) | growth (ACHN renal) | growth (CAKI-1 renal) [%] | growth (A498 renal) | growth (CCRF-CEM leukemia) | growth (MOLT-4 leukemia) | growth (SR leukemia) | growth (RPMI-8226 leukemia) | growth (OVCAR-8 ovarian) | growth (OVCAR-5 ovarian) | growth (OVCAR-4 ovarian) | growth (IGROV1 ovarian) | growth (OVCAR-3 ovarian) | growth (HS 578T breast) | growth (NCI/ADR-RES ovarian) | growth (SK-OV-3 ovarian) | growth (EKVX NSCLC) [%]
1 | CCOC(=O)NNC(=S)Nc1ccccc1 | 116% | 99% | 89.4% | 111% | 105% | 92.3 | 95.1% | 106% | 106% | 110% | 105% | 102% | 116% | 100% | 107% | 116% | 103% | 106% |  | 
2 | CC(C)(C)n1cc(-c2ccnc(NCCCNS(=O)(=O)c3ccc(Br)cc3)c2)c(-c2cccc(O)c2)n1 | 19% | 42.9% | 39% | 90.1% | 33.1% | 36.7 | 35.1% | 25.5% | 6.97% (active) | -16% (active) | -6% (active) | 41.1% | 38.5% | 36.5% | 34.9% | 42.8% | 16.9% | 43.7% | 62.6% | 
3 | COc1cc(NCCCCCN)c2ncccc2c1 | 126% |  | 86.9% | 119% |  | 96.7 | 116% | -24% (active) | 88.3% | 70.6% | 88.8% | 100% |  | 86.8% | 98% |  | 113% | 109% | 109% | 113
4 | O=c1ccn(C2CC(O)C(O)C(CO)O2)c(=O)[nH]1 (stereo unspecified) | 145% | 92.5% | 85% | 121% | 116% | 97 | 118% | 7.45% (active) | 102% | 123% | 85.7% | 116% | 108% | 108% | 118% | 123% | 120% | 113% |  | 
5 | CC(C)(C)OC(=O)NCCc1ccc(N=C=S)cc1 | 53.8% | 90.6% | 62.7% |  | 80.3% |  | 70.2% | 30.2% | 69% | 22.5% | 9.22% (active) | 86% | 82.7% | 76.9% | 71.8% | 72.7% | 92.3% | 75.6% | 97.1% | 89.7
6 | CCOC(=O)c1ccc2c(c1)c1c(C)c3cccnc3c(C)c1n2C | 96% | 33.8% | 32% | 87.8% | 29.8% | 30.9 | 83.4% | 47.9% | 21.4% | 16.1% | 62.8% | 46.2% | 69.3% | 62.7% | 24.1% | 69.8% | 85.2% | 48.4% | 84.1% | 
7 | COC(=O)c1cc(=O)nc(N/N=C/c2ccco2)s1 | 117% | 102% | 87.5% | 118% | 104% | 105 | 99.5% | 95.6% | 94.9% | 87% | 96% | 107% | 108% | 96.7% | 93.4% | 106% | 106% | 104% | 117% | 
8 | CC(C)(C)n1cc(-c2ccnc(NCCCNS(=O)(=O)c3ccc(Cl)cc3)c2)c(-c2cccc(O)c2)n1 | -64% (active) | 18.1% | 11% | 43.7% | 8.91% (active) | 19.2 | -8.44% (active) | 8.5% (active) | -17.3% (active) | -34.5% (active) | -29.7% (active) | 6.22% (active) | -20.5% (active) |  | 8.56% (active) | 4.31% (active) |  | 12.2% | 37.4% | 
9 | COc1ccc(C2=Nn3c(nnc3-n3nc(C)cc3C)SC2)cc1 | 16.8% | 33.2% | 45.8% | 49% | 35.6% | 53.1 | -8.89% (active) | 6.66% (active) | 5.34% (active) |  | 20.9% | 17.6% | 48.7% | 61.1% | 32.2% | -47.9% (active) | 7.5% (active) |  | -3.05% (active) | 
10 | O=C(O)c1nc(-c2ccccc2)oc1N1CCOCC1 | 97% | 99% | 81.6% | 91.9% | 101% | 92.2 | 114% | 107% | 105% |  | 107% | 98.4% | 93.2% | 108% | 98.2% | 105% | 86.3% | 96.6% | 92.7% | 
11 | COc1cc(-c2nn(-c3cccc(NC(=O)c4ccccc4)c3)cc2-c2ccncc2)ccc1Cl | -42.5% (active) | 28.8% | 29.8% | 31% | 32.3% | 40.6 | -23.2% (active) | 2.06% (active) | 0.658% (active) |  | 9.39% (active) | 19.6% | 66.4% | 46.5% | 47.4% | 0.0228% (active) |  | 0.342% (active) | 42.1% | 
12 | O=C(Nc1cccc(-n2cc(-c3ccncc3)c(-c3ccc(Cl)c(O)c3)n2)c1)Nc1ccc(Cl)c(C(F)(F)F)c1 | -60.4% (active) | 7.46% (active) | -6.09% (active) | -1.62% (active) | 6.62% (active) | 17.3 | 11.1% | -13.8% (active) | -22.1% (active) |  | -10.5% (active) | -41.8% (active) | 23.3% | -3.42% (active) | 10.4% | -43% (active) | -7.39% (active) | -16.9% (active) | 7.47% (active) | 
13 | COc1cc(-c2nc(-c3nc4ccc(Cl)cc4[nH]3)cc3c2[nH]c2ccccc23)cc(OC)c1OC | 62% | 66.1% | 41.7% | 93.6% | 66.4% | 83.7 | 78% | 46.5% | 34.4% |  | 45.2% | 48.4% | 93.3% | 59.9% | 52.6% | 82.8% | 77.3% | 55.6% |  | 
14 | Cc1ccc2nc(-c3cc4c([nH]c5ccccc54)c(-c4ccc(F)c(F)c4)n3)[nH]c2c1 | 94% | 81.8% | 65.4% | 117% | 85.9% | 93.6 | 106% | 16.8% | 35.4% | -18.8% (active) | 47.4% | 78.3% | 113% | 69% |  | 96.7% |  | 83% |  | 
15 | O=C(Nc1cccc(-n2cc(-c3ccncc3)c(-c3ccc(Cl)c(O)c3)n2)c1)c1ccc(N2CCOCC2)c(C(F)(F)F)c1 | 17.6% | 73.9% | 36.9% | 119% | 36.6% | 81.2 | 101% | 27.9% | 29.1% |  | 5.19% (active) | 37% | 116% | 108% | 96.8% | 56% | 15.5% | 43.9% | 74.2% | 
16 | Fc1ccc(Nc2nc(NCCNc3ccnc4cc(Cl)ccc34)nc(N3CCOCC3)n2)cc1 | 50.7% | 63.8% | 45.2% | 86.2% | 55.4% | 76.9 | 8.73% (active) | 49.1% | 25.2% |  | 33.6% | 74.7% | 105% | 61.1% | 75.5% | 85.1% | 70.2% | 77.8% | 91.6% | 
17 | Cc1ccc(S(=O)(=O)NCCNc2nccc(-c3c(-c4ccc(O)cc4)nc4sccn34)n2)cc1 | 114% | 93.3% | 84% | 121% | 93% | 98.2 | 104% | 86.8% | 59% |  | 85.9% | 89.3% | 135% | 102% | 97.1% | 110% | 106% | 97.8% | 107% | 
